# PubChem BioAssay (NCATS)
# Inconclusive results are not listed. Activity calls are given as the source filed them. The call rests on the fitted dose curve.
# Target: Peroxisome proliferator-activated receptor delta (Homo sapiens) (UniProt Q03181)
# Assay: qHTS assay for small molecule agonists of peroxisome proliferator-activated receptor delta signaling (AID 588534)
# Settings: HEK293T PPARdelta-UAS-bla, beta-lactamase ratio, 18 h; series mostly up to 76.7 µM
# Excerpt: NIH Chemical Genomics Center [NCGC] U.S. Environmental Protection Agency [EPA] National Institutes of Environmental Health Sciences [NIEHS] National Toxicology Program [NTP] NCGC Assay Overview The Peroxisome proliferator-activated receptors (PPARs) are lipid-activated transcription factors of the nuclear receptor superfamily with three distinct subtypes namely PPAR alpha, PPAR delta (also called PPAR beta) and PPAR gamma. All these subtypes heterodimerizes with Retinoid X receptor (RXR) and have different physiological functions. […] This role of PPAR delta implicates the potential use of its ligands in the treatment of metabolic disorders.
# Compounds were screened in a titration series in 1536-well format. […] Concentration-response titration points for each compound were fitted to the Hill equation yielding concentrations of half-maximal stimulation (EC50) and maximal response (efficacy) values. qHTS protocol for PPAR-delta beta-lactamase assay in agonist mode [Step] [Parameter] [Value] [Description] 1. Reagent; 6 uL; 4000 cells/well 2. Incubation; 37 C for 5 hrs 3. Compounds; 23 nL; 0.59 nM to 92 uM 4. […] Incubation; 37 C for 18 hrs 6. Detection reagent; 1 uL of CCF4-dye 7. Incubation; RT for 2 hrs 8. Detection; Fluorescence; Envision plate reader
# Sequence of Peroxisome proliferator-activated receptor delta (Homo sapiens) (Q03181 whole entry, looked up): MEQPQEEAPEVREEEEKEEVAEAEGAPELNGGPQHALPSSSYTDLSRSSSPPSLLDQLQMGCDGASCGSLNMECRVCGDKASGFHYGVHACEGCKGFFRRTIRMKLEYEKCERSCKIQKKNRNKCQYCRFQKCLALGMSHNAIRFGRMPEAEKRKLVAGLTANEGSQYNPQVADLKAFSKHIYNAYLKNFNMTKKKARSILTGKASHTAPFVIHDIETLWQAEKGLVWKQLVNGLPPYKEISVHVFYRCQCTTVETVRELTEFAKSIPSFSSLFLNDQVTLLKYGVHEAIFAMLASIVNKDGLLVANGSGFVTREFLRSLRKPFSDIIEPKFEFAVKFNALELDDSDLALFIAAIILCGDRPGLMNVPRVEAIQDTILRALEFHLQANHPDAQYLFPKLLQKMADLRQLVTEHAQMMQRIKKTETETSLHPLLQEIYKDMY
row,SMILES,outcome
1,O=C1CCC(N2C(=O)c3ccccc3C2=O)C(=O)N1 (stereo not given),inactive
2,CCCCOCCOCCOCc1cc2c(cc1CCC)OCO2,inactive
3,Cc1ccc(C)c(OCCCC(C)(C)C(=O)O)c1,inactive
4,Cc1cn([C@H]2C[C@H](N=[N+]=[N-])[C@@H](CO)O2)c(=O)[nH]c1=O,inactive
5,CCc1nc(N)nc(N)c1-c1ccc(Cl)cc1,inactive
6,CC1=C(/C=C/C(C)=C/C=C/C(C)=C/C(=O)Nc2ccc(O)cc2)C(C)(C)CCC1,inactive
7,O=c1[nH]cnc2c1ncn2[C@H]1CC[C@@H](CO)O1,inactive
8,Nc1ncn([C@@H]2O[C@H](CO)[C@@H](O)[C@H]2O)c(=O)n1,inactive
9,CN(C)/N=N/c1nc[nH]c1C(N)=O,inactive
10,CC[C@H](C)C(=O)O[C@H]1C[C@@H](C)C=C2C=C[C@H](C)[C@H](CC[C@@H]3C[C@@H](O)CC(=O)O3)[C@H]21,inactive
11,Nc1ccc(O)c(C(=O)O)c1,inactive
12,CNCC(O)c1ccc(O)cc1 (stereo not given),inactive
13,Oc1ccc(Cl)cc1Cc1ccccc1,inactive
14,NS(=O)(=O)c1cc2c(cc1Cl)NC=NS2(=O)=O,inactive
15,Cc1cn([C@H]2C=C[C@@H](CO)O2)c(=O)[nH]c1=O,inactive
16,CCCCNC(=O)NS(=O)(=O)c1ccc(C)cc1,inactive
17,Oc1ccccc1-c1ccccc1,inactive
18,N=C(N)c1ccc(OCCCCCOc2ccc(C(=N)N)cc2)cc1,inactive
19,COc1cc(Cc2cnc(N)nc2N)cc(OC)c1OC,inactive
20,CC(C)(C)CC(C)(C)c1ccc(O)cc1,inactive

row,SMILES,outcome
1,Clc1ccc(COC(Cn2ccnc2)c2ccc(Cl)cc2Cl)cc1 (stereo not given),inactive
2,Cc1ncc([N+](=O)[O-])n1CCO,inactive
3,O=NN(CCCl)C(=O)NCCCl,inactive
4,CN(C)CCCN1c2ccccc2Sc2ccc(Cl)cc21,inactive
5,C[C@@H]1C[C@H]2[C@@H]3CCC4=CC(=O)C=C[C@]4(C)[C@@]3(F)[C@@H](O)C[C@]2(C)[C@@]1(O)C(=O)CO,inactive
6,NC(=O)N/N=C/c1ccc([N+](=O)[O-])o1,inactive
7,c1ccc2c(c1)Nc1ccccc1S2,inactive
8,Clc1ccc(C(c2ccccc2Cl)C(Cl)Cl)cc1 (stereo not given),inactive
9,CS(=O)(=O)OCCCCOS(C)(=O)=O,inactive
10,OC(Cn1cncn1)(Cn1cncn1)c1ccc(F)cc1F,inactive
11,CC(=O)N[C@@H](CS)C(=O)O,inactive
12,CC(C)NCC(O)c1ccc(O)c(O)c1 (stereo not given),inactive
13,Cc1ccc(S(=O)(=O)NC(=O)NN2CCCCCC2)cc1,inactive
14,C#C[C@]1(O)CC[C@H]2[C@@H]3CCC4=Cc5oncc5C[C@]4(C)[C@H]3CC[C@@]21C,inactive
15,O=C1NC(=O)C(c2ccccc2)(c2ccccc2)N1,inactive
16,OCCOc1ccccc1,inactive
17,CN(C)CCOC(C)(c1ccccc1)c1ccccn1 (stereo not given),inactive
18,CC(COc1ccccc1)N(CCCl)Cc1ccccc1 (stereo not given),inactive
19,COc1cccc2c1C(=O)c1c(O)c3c(c(O)c1C2=O)C[C@@](O)(C(=O)CO)C[C@@H]3O[C@H]1C[C@H](N)[C@H](O)[C@H](C)O1,inactive
20,CCCN(CCC)S(=O)(=O)c1ccc(C(=O)O)cc1,inactive
